Laboratory results from PubChem BioAssay (NCATS).
Records with an inconclusive call do not appear. A call without a number means that no potency is given here. Calls of active or inactive are those of the source. The call rests on the fitted dose curve; in most records, active means well fitted cell-killing curve with a large enough effect; inconclusive means small, poorly fitted or top-dose-only effect, or effect the other way; inactive means flat fitted curve, though single readings scatter.

test system: OV90; assay: Primary qHTS to identify gynecologic anti-cancer compounds using libraries of approved drugs and bioactive compounds (AID 1345084); settings: Gynecologic cancer cell panel viability, ATPlite luminescence, 48 h; series mostly up to 57.5 µM; further: nearly all actives have a fitted effect of over 55% in size
Procedure, shortened: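 Cells, 1,000 per well, were allowed to settle for 16 h at 37 C before compound addition. Five concentrations were tested for 48 h, and viability was read by ATPlite luminescence after 15 min at room temperature.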
Potency means the concentration at half of the fitted maximal effect.

Row | SMILES | Potency | activity change, negative = cytotoxicity
1 | CC12CCC(OC3OC(CO)C(O)C(OC4OC(CO)C(O)C(O)C4O)C3O)CC1CCC1C2CCC2(C)/C(=C3/COC(=O)C3)CCC12O (centres undefined) | inactive | –
2 | CC[C@@H](O)C[C@@H]1C(C)=C[C@@H]2CCCC[C@@H]2[C@@]1(C)C(=O)O | inactive | –
3 | CNC(=O)c1cccc(-c2ccc3c(N4CCOC[C@@H]4C)nc(N4CCOC[C@@H]4C)nc3n2)c1 | 1.26 µM (active) | –
4 | C/C=C/C=C/C(=O)N1CC[C@]23c4ccccc4N[C@H]4N(C)c5cccc6c5[C@@]42CCN([C@H]6C2OC2(C)C)[C@H]13 (some centres undefined) | inactive | –
5 | CC1(C)CC[C@]2(C(=O)OC3OC(CO)C(O)C(O)C3O)CC[C@]3(C)C(=CCC4[C@@]5(C)CC[C@H](OC6OC(C(=O)O)C(O)C(OC7OC(CO)C(O)C(O)C7O)C6O)C(C)(C)C5CC[C@]43C)C2C1 (some centres undefined) | – | 9.69% [at 11.6 µM] (inactive)
6 | O=C(O)CC(=O)OC[C@H]1O[C@@H](Oc2ccc3c(c2)OC[C@H]2c4cc5c(cc4O[C@@H]32)OCO5)[C@H](O)[C@@H](O)[C@@H]1O | inactive | –
7 | Cc1ccc(C)c(OCCn2cc(C(=O)O)c3ccccc32)c1 | inactive | –
8 | COc1ccc(C[C@H](N)C(=O)N[C@@H]2[C@H](O)[C@H](n3cnc4c(N(C)C)ncnc43)O[C@@H]2CO)cc1 | 7.94 µM (active) | –
9 | COc1ccc(/C=C/C(=O)O[C@@H]2[C@@H](O)[C@H](C)O[C@@H](O[C@H]3[C@@H]4C=CO[C@@H](O[C@H]5O[C@@H](CO)[C@H](O)[C@@H](O)[C@@H]5O)[C@@H]4[C@@]4(CO)O[C@@H]34)[C@@H]2OC(C)=O)cc1 | inactive | –
10 | CC(C)c1cc(C(=O)N2CC[C@H](NC(=O)C3CC3)C2)n[nH]1 | inactive | –
11 | CC1CCC2(OC1)OC1CC3C4CC=C5CC(O)CC(O[C@@H]6OC[C@@H](O)[C@H](O)[C@H]6O)C5(C)C4CCC3(C)C1(O)C2C (some centres undefined) | inactive | –
12 | COc1ccc(-c2ccc3c(N4CCOCC4)nc(N4CC(C)OC(C)C4)nc3n2)cc1CO (centres undefined) | 2.82 µM (active) | –
13 | CC1=CC(=O)C(=C(C)C)CC2C1CCC2(C)O (centres undefined) | inactive | –
14 | CC(C)(C)c1ccc(S(=O)(=O)NCc2ccc(C(=O)Nc3cccnc3)cc2)cc1 | 3.98 µM (active) | –
15 | COc1ccc(-c2c(-c3cc(C(=O)O)ccn3)ncn2C)cc1 | inactive | –
16 | O=C(O)c1cc(-c2c(-c3ccccc3)nn3ccccc23)n[nH]c1=O | inactive | –
17 | CC(C)(C)NCCCNC(=O)c1cccc(Br)c1 | inactive | –
18 | c1ccc(-c2csc(N3CCOCC3)n2)cc1 | inactive | –
19 | O=C1CCC(=O)N(O)CCCCCNC(=O)CCC(=O)N(O)CCOCCNC(=O)CCC(=O)N(O)CCCCCN1 | inactive | –
20 | C=C1CC[C@H]2[C@@](C)(CCC(O)[C@@]2(C)CO)[C@@H]1CCC1=CCOC1=O (some centres undefined) | inactive | –

Row | SMILES | Potency | activity change, negative = cytotoxicity
21 | CC1(C)CCC[C@]2(C)[C@H]3CC(=O)O[C@]3(C)CC[C@@H]12 | inactive | –
22 | O=C(O)c1cc2cccc([N+](=O)[O-])c2[nH]1 | inactive | –
23 | Nc1ccccc1N | 10 µM (active) | –
24 | CC1(C)CC[C@]2(C(=O)O[C@@H]3O[C@H](CO)[C@@H](O)[C@H](O)[C@H]3O)CC[C@]3(C)C(=CCC4[C@@]5(C)C[C@@H](O)[C@H](O)C(C)(C)C5[C@H](O)C[C@]43C)[C@@H]2[C@@H]1O (some centres undefined) | inactive | –
25 | CN1CCN(Cc2ccc(-c3cnc4[nH]cc(-c5ccc6[nH]ccc6c5)c4c3)cc2)CC1 | 10 µM (active) | –
26 | Nc1nccn2c(C3CCC(C(=O)O)CC3)nc(-c3cc4cccc(Cl)c4[nH]3)c12 (centres undefined) | 10 µM (active) | –
27 | COc1ccc(-n2[nH]c(=O)c3[nH]c4cc(Cl)ccc4c(=O)c3c2=O)c(C)c1 | inactive | –
28 | CC1(C)CCCC2(C)C(C(=O)O)=CCC12 (centres undefined) | inactive | –
29 | C=C(C)C1CCC(C)C12CC(O)C1(C)OC1C2OC(=O)C(N)CCC(=O)O (centres undefined) | inactive | –
30 | CC1CCC2(C(=O)O)CCC3(C)C(=CCC4C5(C)CCC(O)C(C)(CO)C5CCC43C)C2C1(C)O (centres undefined) | inactive | –
31 | COc1cc([C@H]2c3cc(O)c(OC)cc3C[C@@H](CO[C@@H]3O[C@H](CO)[C@@H](O)[C@H](O)[C@H]3O)[C@@H]2CO)ccc1O | inactive | –
32 | O=C(O)/C=C/c1ccc(-c2ccc(O)c(C34CC5CC(CC(C5)C3)C4)c2)cc1 | 10 µM (active) | –
33 | COc1cc(O)cc(C)c1C(=O)OC1C(CO)OC(OC2C(O)C(O)C(O)C(O)C2O)C(O)C1O (centres undefined) | inactive | –
34 | CCOCc1cc(OC)c(-c2ccc(C[C@H](NC(=O)c3c(F)cccc3F)C(=O)O)cc2)c(OC)c1 | inactive | –
35 | Nc1ccc(/C=C/C(=O)NCc2cc3cc(-c4ccc(C(=O)N5CCC(F)(F)CC5)cc4)cc(-c4ccc(F)cc4)c3o2)cn1 | 3.55 µM (active) | –
36 | c1ccc(-c2ncc(CN3CCN(c4ncccn4)CC3)[nH]2)cc1 | inactive | –
37 | COC(=O)C1=CO[C@@H](O[C@@H]2O[C@H](CO)[C@@H](O)[C@H](O)[C@H]2O)[C@@H]2C(CO)=CC[C@]12O | inactive | –
38 | CC(C)CCC1(O)C(=O)C(C)(C)C(O[C@@H]2O[C@H](CO)[C@@H](O)[C@H](O)[C@H]2O)C(C)(C)C1O (some centres undefined) | inactive | –
39 | CCOCCn1nc(CC)c2nc(N3CCC(C(=O)O)CC3)nc(Nc3cc(C)ccn3)c21 | inactive | –
